Source: PubChem BioAssay AID651710 (Broad Institute, 2012)
Values joined by “and” are separate entries in the source; they are usually repeats but may differ in a detail not shown here. Identical values can stand only once. The campaign covered roughly 360,000 compounds. About 1,600 (0.44%) were called active. Only a selection was taken, and actives are over-represented in it overall. Unmarked numbers belong to inactive results.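 How the source made its calls: active means every replicate showing at least 50% inhibition; inconclusive means mean inhibition at least 50% but not in every replicate; inactive means the rest.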

The molecules below were run against DNA repair protein RAD52 homolog (Homo sapiens) (UniProt P43351) (assay: RAD52 DNA annealing inhibitors, primary screen, biochemical, FRET, single point, set 2 (AID 651710)). Conditions: recombinant RAD52 DNA annealing, FRET fluorescence; at 18.7 µM; active compounds read high.
Chain of DNA repair protein RAD52 homolog (Homo sapiens) (P43351 whole entry, looked up): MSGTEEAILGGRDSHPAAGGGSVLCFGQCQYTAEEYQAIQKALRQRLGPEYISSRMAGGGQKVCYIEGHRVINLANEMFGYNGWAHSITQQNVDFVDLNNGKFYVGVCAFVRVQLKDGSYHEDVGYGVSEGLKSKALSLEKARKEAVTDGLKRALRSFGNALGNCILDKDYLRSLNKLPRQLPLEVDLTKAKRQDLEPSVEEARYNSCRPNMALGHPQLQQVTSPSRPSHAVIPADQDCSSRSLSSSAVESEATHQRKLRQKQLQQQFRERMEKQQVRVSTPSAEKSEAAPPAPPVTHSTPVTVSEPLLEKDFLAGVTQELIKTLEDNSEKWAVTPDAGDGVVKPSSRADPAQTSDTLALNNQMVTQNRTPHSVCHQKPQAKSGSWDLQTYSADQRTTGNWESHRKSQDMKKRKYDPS

| SMILES | inhibition |
| --- | --- |
| COc1ccc(-c2cn(CC[C@H]3CC[C@@H](NC(=O)CCN4CCCCC4)[C@H](CO)O3)nn2)cc1 | -7.25% |
| C[C@@H]1CN([C@H](C)CO)C(=O)CCCn2cc(nn2)CO[C@H]1CN(C)C(=O)Nc1ccc(N2CCCCC2)cc1 | -12.3% and -1.13% and -23.2% |
| CCN1CCCC1CNC(=O)c1ccc2c(c1)NC(=O)/C(=C\c1ccccc1F)S2 (stereo unspecified) | 87.1% (active) |
| COc1ccc2c3c(n(C)c2c1)[C@H](CO)N(S(=O)(=O)c1ccc(C)cc1)CC31CCN(C(=O)c2ccccn2)CC1 | 21.8% |
| Cc1ccc2c(c1)C1CN(C)CCC1N2C(=S)Nc1ccc(OC(F)F)cc1 (stereo unspecified) | -9.14% |
| COCC(=O)N(C)C[C@H]1Oc2cc(C#C[C@@H](C)O)ccc2S(=O)(=O)N([C@@H](C)CO)C[C@@H]1C | -1.74% |
| Cn1ccc(=Nc2ccc(NC(=O)c3ccc(N=c4ccn(C)c5ccc([N+](=O)[O-])cc45)cc3)cc2)cc1 | 94.9% (active) |
| C[C@@H]1CCCCO[C@H](CN(C)S(=O)(=O)c2cccs2)[C@H](C)CN([C@@H](C)CO)C(=O)c2cc(NS(=O)(=O)c3cccs3)ccc2O1 | -2.6% |
| COc1cccc(CN2[C@H](CO)[C@@H]3c4ccccc4N(C(=O)c4ccncc4)C[C@@H]32)c1 | -8.72% |
| COc1ccc(NC(=O)C2Cc3c(-c4cccc(NC(C)=O)c4)ccnc3O2)cc1OC (stereo unspecified) | -0.756% |
| Cc1ccc(COc2ccc(C(=O)NN)cc2)cc1 | -18.7% |
| CCCC#Cc1ccc([C@H]2[C@@H](CO)N3CCCCN(C(=O)c4ccc5c(c4)OCO5)C[C@@H]23)cc1 | -42.9% |
| Cc1ccc(C(=O)N/C(=C/c2ccc(-c3cccc([N+](=O)[O-])c3)o2)C(=O)NCCCN(C)C)cc1 | 65.9% (active) |
| O=C1CN(S(=O)(=O)c2ccccc2)C[C@H]2[C@H](c3ccc(C4=CCCC4)cc3)[C@@H](CO)N12 | -19.1% |
| CCC1Oc2ccccc2N(CC(=O)NCCCN2CCN(CC)CC2)C1=O (stereo unspecified) | -5.96% |
| CN(C)CC(=O)Nc1ccc2c(c1)[C@@H]1C[C@H](CC(=O)NCc3ccc(-c4ccccc4)cc3)O[C@@H](CO)[C@@H]1O2 | 43.1% |
| CC(C)[C@@H](C)/C=C/[C@@H](C)[C@H]1CC[C@@H]2[C@]1(C)CCC1[C@]23C=C[C@]2(C[C@@H](O)CC[C@]12C)N(c1ccc([N+](=O)[O-])cn1)O3 (stereo partly specified) | 73.5% (active) |
| O=C(N[C@H]1CC[C@@H](CCNS(=O)(=O)c2ccccc2)O[C@@H]1CO)c1cnccn1 | -13.2% |
| CCN(CC(=O)Nc1ccc(NC(C)=O)cc1)C(=O)C1CC(=O)N(Cc2ccc(C)cc2)C1 (stereo unspecified) | -6.68% |
| COc1cccc2sc(N(CCCN(C)C)C(=O)C(c3ccccc3)c3ccccc3)nc12 | 56.2% (active) |
| COc1ccc(-c2ccc3c(c2)[C@@H]2[C@@H](CCN2C(=O)NC2CCCC2)[C@@H](CO)N3C)cc1 | -19% |
| O=C(Cc1ccccn1)N[C@H]1CC[C@@H](CC(=O)N2CCCCC2)O[C@@H]1CO | -3.74% |

| SMILES | inhibition |
| --- | --- |
| CO[C@@H]1CN(C)C(=O)c2cc(NC(=O)C3CC3)ccc2OC[C@@H](C)N(Cc2ccc(F)cc2)C[C@@H]1C | -6.33% |
| CS(=O)(=O)N1[C@H](C#N)[C@H](c2ccc(C#CC3CC3)cc2)[C@H]1CO | -26.1% |
| Cc1c(C)n(Cc2ccc(Cl)cc2)c2ccc(C(=O)NCCCN3CCOCC3)cc12 | -12.7% |
| CN(C)C(=O)c1cccc(-c2cnc3c(NC=O)cc(-c4ccc(C(=O)N5CCOCC5)cc4)cn23)c1 | -29% |
| CC(=O)Nc1ccc(CNc2nc(NCCN(C)C)nc3cc(-c4ccccc4)sc23)cc1 | 98.5% (active) |
| COc1ccc2c3c(n(C)c2c1)[C@@H](CO)NCC31CCN(CC2CC2)CC1 | 55.9% (active) |
| CO[C@@H]1CN(C)C(=O)c2cc(NC(=O)NC(C)C)ccc2OC[C@@H](C)N(CC2CC2)C[C@@H]1C | -2.47% |
| Cc1ccc(-c2ccc3c(c2)O[C@H](CN(C)C(=O)Nc2ccc(C(F)(F)F)cc2)[C@@H](C)CN([C@H](C)CO)S3(=O)=O)cc1 | -8.45% |
| COc1ccc(NC(=O)N(C)C[C@@H]2Oc3ccc(NC(=O)CCC(F)(F)F)cc3C(=O)N([C@@H](C)CO)C[C@H]2C)cc1 | -4.28% |
| CCS(=O)(=O)N1CCC(N2CCN(c3ccccc3)CC2)CC1 | -13% |
| COc1ccccc1C(=O)Nc1ccc2c(c1)C(=O)N(C)C[C@@H](OC)[C@@H](C)CN(CC1CC1)[C@@H](C)CO2 | 14.3% |
| Cc1cccc(NC(=S)NCc2ccc3[nH]c4c(c3c2)CCCC4)c1 | -21.7% |
| COc1ccc2c3c([nH]c2c1)[C@H](CO)N(C(=O)c1ccccc1)CC31CCN(S(=O)(=O)c2cccs2)CC1 | 2.57% |
| CC(=O)NCCn1c(SCC(=O)Nc2ccc(C)cc2)nc2ccccc2c1=O | -11.4% |
| CN1CCC(CN)(N2CCN(c3ccccc3)CC2)CC1 | 83.9% (active) |
| C[C@H](CO)N1C[C@H](C)[C@H](CN(C)Cc2ccc(C(F)(F)F)cc2)OCCCC[C@H](C)Oc2ccc(NS(=O)(=O)c3ccc(Cl)cc3)cc2C1=O | 5.56% |
| C[C@@H]1CN([C@H](C)CO)C(=O)c2cccc(NC(=O)C3CCOCC3)c2O[C@H]1CN(C)S(=O)(=O)c1ccc(Cl)cc1 | -3.65% |
| CC(C)NC(=O)N(C)C[C@H]1OCCCC[C@H](C)Oc2ccc(NC(=O)CCC(F)(F)F)cc2C(=O)N([C@@H](C)CO)C[C@@H]1C | -0.514% |
| CN(C)CCN1CCN(c2cc(-c3cccc(Cl)c3)nc3ccnn23)CC1 | 91.4% (active) |
| O=C(CN1CCOCC1)N[C@@H]1CC[C@H](CCNS(=O)(=O)c2ccccc2F)O[C@H]1CO | -13.5% |
| COc1ccc2[nH]c3c(C)c4cc[n+](C)cc4c(C)c3c2c1 | 94.3% (active) |
| Cc1ccccc1S(=O)(=O)NCC[C@@H]1CC[C@@H](NS(=O)(=O)c2ccccc2C)[C@@H](CO)O1 | -0.528% |

| SMILES | inhibition |
| --- | --- |
| C[C@H](CO)N1C[C@H](C)[C@@H](CN(C)Cc2ccncc2)OCCCC[C@H](C)Oc2ccc(NS(=O)(=O)c3ccc(Cl)cc3)cc2C1=O | -15.9% |
| CCN1CCCC1CNC(=O)c1cc2cc(OC)c(OC)cc2[nH]1 (stereo unspecified) | 2.51% |
| O=S(=O)(c1ccccc1)N1CCCCN2[C@H](C1)[C@H](c1ccc(-c3ccccc3)cc1)[C@@H]2CO | -26.6% |
| CCCN(C)C[C@@H]1OCCCC[C@@H](C)Oc2ccc(NC(=O)Nc3ccc(C(F)(F)F)cc3)cc2C(=O)N([C@H](C)CO)C[C@H]1C | 61.7% (active) |
| COc1ccc(S(=O)(=O)Nc2ccc3c(c2)C(=O)N([C@H](C)CO)C[C@@H](C)[C@H](CN(C)Cc2ccccc2)O3)cc1 | 12.7% |
| CCN1CCN(CCNC(=O)c2ccc(/C=C3/Sc4ccccc4N(Cc4cccc(C)c4)C3=O)cc2)CC1 | 51.6% (active) |
| COCC(=O)NC[C@@H]1[C@@H](c2ccc(C3=CCCC3)cc2)[C@@H](CO)N1C(C)=O | 2.17% |
| CO[C@H](CN(C)S(=O)(=O)c1ccc(C)cc1)[C@@H](C)CN(Cc1ccccc1Cl)[C@@H](C)CO | -2.08% |
| CC(=O)Nc1ccc(Nc2c3ccccc3nc3ccccc23)cc1 | 91.2% (active) |
| C[C@@H]1CCCCO[C@H](CN(C)C(=O)CCCN(C)C)[C@H](C)CN([C@@H](C)CO)C(=O)c2cc(NS(=O)(=O)c3ccc(Cl)cc3)ccc2O1 | 52.5% (active) |
| COC(=O)Cc1nnn2c1[C@H](C)[C@@H](OC)c1cc(Br)ccc1-2 | -4.62% |
| O=C(C[C@H]1CC[C@H](NC(=O)c2ccc(F)cc2)[C@@H](CO)O1)NCCc1ccncc1 | 2.72% |
| COc1ccc(C#Cc2ccc3c(c2)[C@]2(C(=O)N3)[C@H](c3ccccc3OCCO)N3[C@H](c4ccccc4)[C@H](c4ccccc4)OC(=O)[C@H]3[C@@H]2C(=O)N2CCCCCCC2)cc1 | 55.6% (active) |
| CC(C)NC(=O)N(C)C[C@H]1OCCCC[C@H](C)Oc2ccc(NC(=O)Nc3ccc(C(F)(F)F)cc3)cc2C(=O)N([C@H](C)CO)C[C@@H]1C | -13.2% |
| O=C(NCCN1CCN(Cc2ccccc2)CC1)c1cc2c(=O)[nH]c3ccccc3c2s1 | -32.4% |
| C[C@@H]1CN([C@@H](C)CO)C(=O)Cc2cc(NC(=O)Nc3ccc4c(c3)OCO4)ccc2O[C@H]1CN(C)S(=O)(=O)c1ccccc1 | 2.34% |
| COc1ccccc1C#Cc1ccc([C@@H]2[C@H](CO)N3CCCCN(C(=O)C4CC4)C[C@@H]23)cc1 | 38.4% |
| CN1C(=O)CN2CCc3ccccc3C2c2cc(Cl)ccc21 (stereo unspecified) | -6.27% |
| Cc1onc(-c2ccccc2)c1C(=O)N=C(N)c1ccc(Cl)cc1 | -19.5% |
| CC(=O)N1[C@@H](CO)[C@H](c2ccccc2)[C@@H]1CN(C(=O)c1ccccc1)C(C)C | -18% |
| C[C@H](O)C#Cc1ccc([C@@H]2[C@H](CO)N3CCCCN(CC4CC4)C[C@@H]23)cc1 | 8.98% |
| CC1=NNC(=O)C1CCC(=O)N/N=C\c1ccc(Cl)c(Cl)c1 (stereo unspecified) | -0.875% |
